Laboratory results reported in PubChem BioAssay AID1159580 (chemical genetic matrix, 2015).
In all, about 5,500 compounds went through this assay and about 2,000 (36%) were called active. Inconclusive results (about 18%) are left out. Cut-off read from the data, not from the text of the source: active = normalized growth mostly below about 0.91 (no sharp cut-off); inconclusive = no clear call, values can overlap the other calls; inactive = mostly above about 0.92. The list shows a part of the results.

Assay: chemical genetic growth profiling, strain panel (AID 1159580);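 note: tested at 20 µM; growth read once vehicle control cultures reached saturation at 30 °C; 1 = growth at the plate median or of vehicle wells; lower values mean less growth of the strain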
Details: S. cerevisiae deletion strains, growth OD
[1] = locus YDR150W, strain NUM1, active compounds read low
[2] = locus YGR078C, strain PAC10, active compounds read low
[3] = locus YMR263W, strain SAP30, active compounds read low
[4] = locus YPL055C, strain LGE1, active compounds read low

Measured: normalized growth

CCN(CC)C(=O)N[C@@H]1C[C@@H]2c3cccc4[nH]cc(c34)C[C@H]2N(C)C1
inactive: locus YAL040C, strain CLN3, active compounds read low 1 | locus YCL061C, strain MRC1 (second series), active compounds read low 1.01 | [1] 1 | locus YDR363W, strain ESC2, active compounds read low 1.01 | locus YER002W, strain NOP16, active compounds read low 0.995 | [2] 1.01 | [3] 1 | locus YMR307W, strain GAS1, active compounds read low 1.01 | locus YNL128W, strain TEP1, active compounds read low 1.01 | locus YNL175C, strain NOP13, active compounds read low 0.993 | locus YNL197C, strain WHI3, active compounds read low 0.995 | locus YNL224C, strain SQS1, active compounds read low 1.02 | locus YOR083W, strain WHI5 (second series), active compounds read low 1.01 | [4] 1.01

COC(CNc1cccc(Cl)c1C#N)OC
inactive: locus YAL013W, strain DEP1, active compounds read low 0.997 | locus YBR229C, strain ROT2, active compounds read low 0.994 | locus YDL101C, strain DUN1, active compounds read low 0.983 | locus YDL134C, strain PPH21, active compounds read low 0.961 | [1] 1.01 | locus YEL061C, strain CIN8, active compounds read low 0.971 | [2] 0.989 | locus YGR229C, strain SMI1, active compounds read low 0.978 | locus YHR030C, strain SLT2, active compounds read low 0.944 | locus YHR087W, strain rtc3, active compounds read low 0.98 | locus YJL187C, strain SWE1, active compounds read low 0.981 | locus YJR043C, strain POL32, active compounds read low 0.989 | locus YJR075W, strain HOC1, active compounds read low 0.958 | locus YLR039C, strain RIC1, active compounds read low 0.983 | locus YLR058C, strain SHM2 (second series), active compounds read low 0.989 | locus YLR085C, strain ARP6, active compounds read low 0.931 | locus YLR262C, strain YPT6, active compounds read low 0.979 | locus YML094W, strain GIM5, active compounds read low 0.953 | locus YMR219W, strain ESC1, active compounds read low 0.986 | [3] 1.01 | locus YNL153C, strain GIM3, active compounds read low 0.946 | locus YNL298W, strain CLA4 (second series), active compounds read low 0.979 | locus YNL322C, strain KRE1, active compounds read low 0.98 | locus YNR030W, strain Alg12, active compounds read low 0.976 | [4] 1.03 | locus YPL241C, strain CIN2, active compounds read low 0.95 | locus YPR135W, strain CTF4, active compounds read low 0.957
